The values that follow come from PubChem BioAssay.

Values joined by “and” are separate entries in the source; they are usually repeats but may differ in a detail not shown here. Equal entries are not always repeated. Active and inactive are the calls of the source.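 Rule for the calls, unless noted: active = inhibition at or above 50% relative to wild type and mutant plate controls; inactive = inhibition below 50%.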

The inhibition is the relative decrease from the control value, in per cent.

Test [1] is described as follows: inhibitors of Chlamydomonas gravitaxis, primary screen, whole organism, Chlamydomonas reinhardtii, WT vs cilia-less mutant, absorbance, 96-well (AID 463189).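 Note: 0% = wild type cc124 cells in DMSO and 100% = ciliumless bld1 mutant cells.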 Particulars: OD600 absorbance, 2 days, at 10 µM, stronger effect = higher value.
A short description of test [2]: inhibitors of mutant huntingtin aggregation, primary screen, imaging, exon1htt(103Q)mCFP cells, high-content imaging (AID 483;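 active = visual image review flags a hit and inhibition of aggregation exceeds 20%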;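 note: compound exposure lasted 3 days before fixation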;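 for nuclei count: percent of the per-plate median nuclei count of sample wells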). The settings on record: exon1htt(103Q)mCFP cell line, aggregate imaging, at 2 µM; inhibition of aggregation: stronger effect = higher value; nuclei count: measured here: cell count, toxicity.
A short description of test [3]: inhibitors of E-selectin induction by TNFa, primary screen, imaging, HUVEC, immunofluorescence, MLSMR starter and 10KST1 sets (AID 487;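 active = visually confirmed hit in the image check and inhibition above 20%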;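 for inhibition: signal is fraction of cell area covered by stained E-selectin grains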;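 for nuclei count: 100% = median nuclei count of all wells on the same plate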). Particulars: HUVEC TNFalpha-induced E-selectin immunofluorescence imaging, at 2 µM; inhibition: stronger effect = higher value; nuclei count: measured here: cell number, toxicity.
A short description of test [4]: DUSP6 inhibitors restoring Erk phosphorylation by chemical complementation, primary imaging in DUSP6-transfected HeLa (AID 609;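 active = compounds giving at least 50% inhibition in the cell-based MKP-3 phosphatase rescue imaging test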;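 for inhibition: phospho-Erk level distribution per well compared with pooled transfected vehicle control wells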). Particulars: HeLa MKP-3 transfected, phospho-Erk imaging KS statistic, at 10 µM, cells stimulated with TPA for 15 min.
The target in test [5] is Dual specificity protein phosphatase 6 (Homo sapiens) (UniProt Q16828). Described as above. The settings on record: HeLa MKP-3 transfected, phospho-Erk imaging KS statistic; at 10 µM; stronger effect = higher value; cells stimulated with TPA for 15 min.
In test [6] the target is Voltage-gated potassium channel subunit beta-2 (Rattus norvegicus) (UniProt P62483). The experiment in a line: KvBeta enzyme negative modulators, primary screen, biochemical, NADPH fluorescence (AID 622;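 active = fluorescence slope higher than the sample average by over 3 SD, cut at about -0.22 in these data, passing the limit was not always enough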;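 note: slope of raw intensity against log time taken from 70 to 1610 s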). The settings on record: recombinant KvBeta, 4-cyanobenzaldehyde reduction, at 10 µM, stronger effect = higher value.
Test [7] shares this target. The test is described as follows: KvBeta positive modulators, primary screen, biochemical, NADPH fluorescence (AID 623;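 active = NADPH fluorescence slope more negative than the mean of all samples by about 3 SD, 99.7% confidence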;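 note: fluorescence intensity change per second fitted from 20 to 320 s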). Particulars: Recombinant KvBeta, NADPH fluorescence decrease slope, 10 min; at 10 µM; stronger effect = lower value.
In test [8] the target is Alpha-2C adrenergic receptor (Homo sapiens) (UniProt P18825). The experiment in a line: modulators of alpha2C/GIRK thallium flux, primary screen, cell-based, HEK293 alpha2C/GIRK1/2 (AID 624;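 active = fluorescence slope after compound addition differing from the mean of all screened samples at 99.7% confidence, in either direction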;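 note: slope of fluorescence ratio to pre-addition baseline per second over 15 to 24 s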). Particulars: thallium flux BTC fluorescence, at 10 µM, actives lie on both sides.
A short description of test [9]: inhibitors of larval lipid processing in zebrafish, primary screen, whole organism, PED6 fluorescence, gall bladder and intestine (AID 686;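 active = a full or partial loss of lipid-probe fluorescence in the fish gall bladder, intestine or both, judged by eye; inactive = no fluorescence loss, or compound toxic to the fish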;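 note: larvae 5 to 7 days old with five fish per well; signal comes from phospholipase A2 cleavage of quenched PED6 carried via bile; overnight exposure to compound and PED6 before scoring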). Particulars: Zebrafish larvae PED6 lipid processing, fluorescence scoring; screened at 20 µM (by protocol).
Test [10] is described as follows: inhibitors of Sendai virus-induced IRF3 signaling, primary screen, TLR/RLR signaling modifier project, cell-based, Sendai virus stimulus, luciferase, 10K MLSCN set (AID 602276;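 active = inhibition at or above 50% at 10 µM; inactive = inhibition below 50%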;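 note: firefly luciferase from ISG56 promoter only with Renilla not read in this screen; 0% = Sendai virus plus DMSO and 100% = medium plus DMSO without virus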). Particulars: HEK293 RL24 IRF3 luciferase reporter, at 10 µM, stronger effect = higher value. (In general: Reporter assays use an easily measured gene product as a stand-in for the process of interest.)

A short description of test [11]: inhibitors of poly I:C-induced TLR3 signaling, primary screen, cell-based, poly I:C stimulus, luciferase, 10K MLSCN set (AID 602277;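 active = inhibition of the reporter signal at or above 50%; inactive = inhibition below 50%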). The settings on record: HEK293-TLR3 RL24 IRF3 luciferase reporter, at 10 µM, stronger effect = higher value.
Where [12] appears, read: measured here: cell density z-score.
Where [13] appears, read: measured here: nuclear c-Myc green intensity z-score.
[14] abbreviates: measured here: nuclear pErk red intensity z-score, stronger effect = higher value.

Alpha-2C adrenergic receptor (Homo sapiens), sequence (P18825 whole entry, looked up): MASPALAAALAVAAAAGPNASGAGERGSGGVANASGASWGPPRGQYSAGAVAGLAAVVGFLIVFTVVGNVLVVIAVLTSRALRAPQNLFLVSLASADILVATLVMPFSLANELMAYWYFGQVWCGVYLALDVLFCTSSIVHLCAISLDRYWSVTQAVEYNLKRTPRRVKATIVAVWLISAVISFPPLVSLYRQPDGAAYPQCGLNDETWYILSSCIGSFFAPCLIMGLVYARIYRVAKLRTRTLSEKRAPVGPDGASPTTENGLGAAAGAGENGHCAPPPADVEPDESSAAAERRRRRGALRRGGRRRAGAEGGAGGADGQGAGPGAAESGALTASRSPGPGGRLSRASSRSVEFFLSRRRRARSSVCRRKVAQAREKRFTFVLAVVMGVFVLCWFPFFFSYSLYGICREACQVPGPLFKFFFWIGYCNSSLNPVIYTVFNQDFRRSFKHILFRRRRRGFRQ
Voltage-gated potassium channel subunit beta-2 (Rattus norvegicus), sequence (P62483 whole entry, looked up): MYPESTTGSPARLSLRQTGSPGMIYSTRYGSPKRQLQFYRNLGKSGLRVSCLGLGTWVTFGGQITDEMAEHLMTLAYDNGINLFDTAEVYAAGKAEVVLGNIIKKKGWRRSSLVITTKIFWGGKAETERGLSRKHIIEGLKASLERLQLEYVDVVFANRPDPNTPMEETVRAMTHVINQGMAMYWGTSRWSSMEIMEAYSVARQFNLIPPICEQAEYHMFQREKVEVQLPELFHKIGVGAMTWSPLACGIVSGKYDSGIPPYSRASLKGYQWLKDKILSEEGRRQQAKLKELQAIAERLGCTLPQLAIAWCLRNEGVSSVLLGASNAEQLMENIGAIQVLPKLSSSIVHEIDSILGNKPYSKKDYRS
Dual specificity protein phosphatase 6 (Homo sapiens), sequence (Q16828 whole entry, looked up): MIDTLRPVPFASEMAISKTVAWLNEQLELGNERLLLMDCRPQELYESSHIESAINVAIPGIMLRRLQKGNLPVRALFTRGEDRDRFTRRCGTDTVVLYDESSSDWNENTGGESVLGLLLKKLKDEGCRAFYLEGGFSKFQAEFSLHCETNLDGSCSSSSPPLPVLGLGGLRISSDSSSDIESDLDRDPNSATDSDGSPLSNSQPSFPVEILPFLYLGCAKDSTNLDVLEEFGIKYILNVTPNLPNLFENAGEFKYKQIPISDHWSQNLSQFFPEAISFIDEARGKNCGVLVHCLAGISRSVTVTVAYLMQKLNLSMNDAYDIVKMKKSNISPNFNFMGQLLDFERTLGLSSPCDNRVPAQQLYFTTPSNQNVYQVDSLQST

For `C[N+](C)(C)CCOC(N)=O`, the inhibition in test [1] is 7.07% (inactive).
Still for that read-out and setting: the same measure for `COc1ccc(CCCOc2cc(CCn3ccnc3)ccc2OC)cc1`: 1.24% (inactive); for `O=C1CC2(CCCC2)CC(=O)N1CCCCN1CCN(c2ncccn2)CC1`: 3.65% (inactive).
On the same count and under the same terms, the result for `O=C(O)c1cc([N+](=O)[O-])ccc1NCCCc1ccccc1` reads 9.38% (inactive); that for `O=c1ccc2ccc(O)c(O)c2o1`, -4.31% (inactive); that for `c1cnc2c(c1)ccc1cccnc12`, 10.8% (inactive).
Same read-out and setting: the result for `CC(C)(C)NCC(O)COc1cccc2[nH]c(=O)[nH]c12` (centres undefined) reads 3.61% (inactive); that for `CC(C)NC[C@H](O)COc1cccc2ccccc12`, 8.72% (inactive); that for `CNC(=O)[C@H]1O[C@@H](n2cnc3c(NCc4ccc(I)cc4)nc(Cl)nc32)[C@H](O)[C@@H]1O`, 0.705% (inactive).
As to `CC12CC3CC(C)(C1)CC(N)(C3)C2`, the inhibition in [1] was 3.51% (inactive).
Same read-out and setting: the result for `CC1(NCC(O)COc2cccc3[nH]ccc23)CCC(C(C)(C)NC(=O)CBr)CC1` (centres undefined) reads 5.45% (inactive); that for `O=C1NCN(c2ccccc2)C12CCN(CCCC(c1ccc(F)cc1)c1ccc(F)cc1)CC2`, -2.36% (inactive).
On the same count and under the same terms, the result for `c1cc(CN2CCCCC2)cc(OCCCNc2nc3ccccc3s2)c1` reads 26.8% (inactive); that for `N#C/C(=C\c1c[nH]c2ccccc12)C(=O)c1ccc(O)c(O)c1`, 4.95% (inactive).
On the same count and under the same terms, the result for `COc1cc([C@@H]2c3cc4c(cc3[C@H](O)C3COC(=O)[C@@H]32)OCO4)cc(OC)c1OC` (some centres undefined) reads 0.089% (inactive); that for `[Li+]`, -0.162% (inactive); that for `NC/C=C\C(=O)O`, 3.63% (inactive).
On to `NCCCCCCNS(=O)(=O)c1cccc2c(Cl)cccc12`, for which the inhibition in test [1] is 7.85% (inactive).
Same read-out and setting: the same measure for `CC(=O)SC1CC2=CC(=O)CC[C@]2(C)C2CC[C@@]3(C)C(CC[C@@]34CCC(=O)O4)C12` (some centres undefined): 3.21% (inactive).
Same read-out and setting: the same measure for `Oc1ccc(Cn2cc[nH]c2=S)cc1`: 7.18% (inactive); for `NC1(C(=O)O)CCCCC1`: -2.27% (inactive).
The same measure, in the same setting: the result for `O=C1N=C(O)CN1/N=C/c1ccc(-c2ccc([N+](=O)[O-])cc2)o1` reads 4.87% (inactive); that for `COc1ccccc1OCC(O)CN1CCN(CC(=O)Nc2c(C)cccc2C)CC1` (centres undefined), 8.13% (inactive); that for `COc1ccc(C(=O)NCc2cccnc2)cc1C(=O)NCc1cccnc1`, 6.89% (inactive).
Regarding `C[C@H](O)C(=O)C1=Nc2c(nc(N)[nH]c2=O)NC1`, the inhibition in [1] is 7.45% (inactive).
On the same count and under the same terms, the same measure for `Cc1nc(N=Nc2cc(S(=O)(=O)O)c3cc([N+](=O)[O-])cc(S(=O)(=O)O)c3c2)c(COP(=O)(O)O)c(C=O)c1O`: 0.765% (inactive); for `Nc1ncn([C@@H]2O[C@H](CO)[C@@H](O)[C@H]2O)c(=O)n1`: 3.22% (inactive).
The same measure, in the same setting: the result for `NCCCCCCCCCCN` reads 2.72% (inactive); that for `CC(C)NCC(O)COc1cccc2ccccc12` (centres undefined), 6.9% (inactive).
On the same count and under the same terms, the result for `CN=C(NC#N)Nc1ccc(C2=NNC(=O)CC2C)cc1` (centres undefined) reads -4.34% (inactive); that for `CNc1ncnc2c1ncn2[C@H]1C[C@H](OP(=O)(O)O)[C@@H](COP(=O)(O)O)O1`, 1.24% (inactive).
In the case of `COc1ccc2c(c1)c(CC(=O)O)c(C)n2C(=O)c1ccc(Cl)cc1`, the inhibition of aggregation in [2] is -23.8% (inactive). Further, the nuclei count in [2] came out at 104%; in [3], 122%. Moreover, the inhibition is -69% (inactive) in [3]; 16.8% (inactive) in test [5]; 2.25% (inactive) and -4% (inactive) in [1]; 9.52% (inactive) in [10]; 22.4% (inactive) in test [11]. In addition, the z-score is 0.752 in [4] (setting [12]), -1.27 in [4] (setting [13]) and -0.74 in test [4] (setting [14]). For the same compound, the fluorescence slope in [6] was -0.474 (inactive). The NADPH fluorescence slope in [7] is -6.7e-05 (inactive). For the same compound, the slope in test [8] is 0.00463 (inactive). In addition, the outcome in [9] was inactive.
As for `CCc1nc(N)nc(N)c1-c1ccc(Cl)cc1`, in test [2], the inhibition of aggregation was -35.2% (inactive). Besides, the nuclei count in [2] amounted to 76.3%; in test [3] it was 108%. Further, the inhibition is -93.1% (inactive) in [3]; 12.4% (inactive) in [5]; 37.1% (inactive) in [1]; 18.7% (inactive) in test [10]; -1.71% (inactive) in test [11]. The z-score in [4] (setting [12]) is -1.21; in test [4] (setting [13]), 2.44; in test [4] (setting [14]), -0.22. Also, the fluorescence slope in test [6] is -0.503 (inactive). The NADPH fluorescence slope in test [7] is 1.5e-05 (inactive). Also, the slope in test [8] was 0.00459 (inactive). Further, the compound was classed as inactive in test [9].
On to `CCOC(=O)C1=C(C)NC(C)=C(C(=O)OC)C1c1cccc([N+](=O)[O-])c1` (centres undefined), for which, in test [2], the inhibition of aggregation was -10.5% (inactive). Besides, the values for the nuclei count in test [2] and in test [3] were 97.3% and 103%, respectively. Further, the inhibition in test [3] was -50.3% (inactive); in test [5], 19% (inactive); in test [1], 5.78% (inactive) and 6.95% (inactive); in test [10], 12.9% (inactive); in test [11] it was 43.8% (inactive). Moreover, the z-score in [4] (setting [12]) is 1.1; in [4] (setting [13]) it was 0.446; in test [4] (setting [14]) it was 0.0067. In addition, the fluorescence slope in test [6] was -0.475 (inactive). The NADPH fluorescence slope in test [7] is -2e-05 (inactive). Also, the slope in [8] was 0.00369 (inactive).
As for `CC(=O)Oc1ccc(C(c2ccc(OC(C)=O)cc2)c2ccccn2)cc1`, in test [2], the inhibition of aggregation was -12.4% (inactive). Moreover, the nuclei count in test [2] worked out at 99.8%; in test [3] it was 100%. In addition, the inhibition in test [3] is -68.3% (inactive); in [5], 5.79% (inactive); in test [1], 19.6% (inactive); in [10] it was 12.5% (inactive); in [11] it was 40.9% (inactive). Besides, the z-score in test [4] (setting [12]) is -0.73; in [4] (setting [13]), 0.784; in test [4] (setting [14]), 0.224. Also, the fluorescence slope in test [6] was -0.45 (inactive). In addition, the NADPH fluorescence slope in test [7] is -2.1e-05 (inactive). Also, the slope in test [8] was 0.00425 (inactive). In test [9], the compound was called inactive.
`C1COC(NC(C2CC2)C2CC2)=N1`: the inhibition of aggregation in [2] is 19% (inactive). Moreover, the figures for the nuclei count in [2] and in test [3] were 109% and 116%, respectively. For the same compound, the inhibition in [3] is -91.3% (inactive); in test [5] it was 25.7% (inactive); in test [1] it was 2.12% (inactive) and 18.6% (inactive); in test [10] it was -6% (inactive); in test [11], 20.5% (inactive). Further, the z-score in [4] (setting [12]) was -0.996; in test [4] (setting [13]), 0.285; in test [4] (setting [14]), -0.338. Besides, the fluorescence slope in test [6] was -0.468 (inactive). Also, the NADPH fluorescence slope in [7] was -4.8e-05 (inactive). In addition, the slope in test [8] is 0.00489 (inactive).
